Data reported in ChEMBL document CHEMBL3988442, “University of Dundee, Small-Polar-MMV Screening Library” (2021).
Hit rate of the full screen: of about 48,000 compounds, about 13,000 (27%) showed an effect of 50% or more. The list shows a part of the results.

Each compound was assayed on Wolbachia pipientis (assay: Anti-Wolbachia Cell-Based Screen). Settings: 5 µM.
Assay type: functional
Set-up: scale not given: in the data most compounds retested in dose-response had high values
For `N#CCCN(C(=O)CCc1cccnc1)c1ccc2c(c1)OCCO2`, the “Percent Effect” value was 88.06%. In the case of `Cc1ncnc2c1CCN(C(=O)c1ccoc1)CC2`, the “Percent Effect” value is reported as -3.432%. In the case of `Cc1nccnc1-n1c(COCC(=O)O)nc2c(C)cccc21`, the “Percent Effect” value is reported as -2.278%. `CNC(=O)[C@H]1C[C@@H]2CN(C(=O)c3ccc(C)o3)C[C@@H]2N1S(C)(=O)=O` was tested, and the “Percent Effect” value was 94.93%. `CCc1nc(CN(C)C2CCCN(c3cccnn3)C2)no1` (stereo not given) was tested, and the “Percent Effect” value was 81.94%. For `CC(=O)N[C@@H]1CN(c2nc(CO)cs2)C[C@H]1c1ccc(C)o1`, the “Percent Effect” value was 5.445%. In the case of `O=C(O)C(F)(F)F.O=C1COC2(COCCN(c3ccccn3)C2)CN1c1cccc(F)c1` (stereo not given), the “Percent Effect” value is reported as -5.368%. With `COc1ccccc1C1CNCCN1C(=O)c1ccc(F)cc1` (stereo not given) the “Percent Effect” value was 170.1%. `O=C(Cc1ccc2c(c1)OCO2)N1CCCN(c2nccs2)CC1` was tested, and the “Percent Effect” value was -6.237%. In the case of `Cc1nccc(CN2CC[C@@]3(CCCN3Cc3ccccc3)[C@@H](O)C2)n1`, the “Percent Effect” value is reported as 93.51%. `Cc1ccc(O[C@@H]2C[C@H]3CN(C(=O)c4cnccn4)CCN3C2)cc1.O=C(O)C(F)(F)F` was tested, and the “Percent Effect” value was -2.389%. `CN(Cc1ccc2c(c1)OCCO2)C(=O)Cn1cccnc1=O` was tested, and the “Percent Effect” value was 7.904%. In the case of `COCCNC(=O)Cn1cc2c(n1)c(C)nn2C(C)C`, the “Percent Effect” value is reported as 92.82%. For `CCN1Cc2nccn2CC(COCc2csc(C)n2)C1.O=C(O)C(F)(F)F.O=C(O)C(F)(F)F` (stereo not given), the “Percent Effect” value was 99.32%. In the case of `Cc1ccc(CNC(=O)NCC(=O)N2CCCC2)c(N2CCCC2)c1`, the “Percent Effect” value is reported as -13.16%. With `COc1cc(CCC(=O)N2CCC(c3cncc(C)n3)CC2)on1` the “Percent Effect” value was 141.8%. `O=C(O)C(F)(F)F.O=C(O)C(F)(F)F.O=C(c1c[nH]cn1)N1CCCn2c(CN3CCCCC3)nnc2C1` was tested, and the “Percent Effect” value was 0.5876%. `Cc1ccc(S(=O)(=O)NCC2CNCCOC2)cc1Cl` (stereo not given) was tested, and the “Percent Effect” value was -1.884%. With `CCOc1cccnc1C(=O)N1CCCN(c2nc(C)cs2)CC1` the “Percent Effect” value was 4.223%. `CCOC(=O)COc1cccc(NC(=O)C2COCCO2)c1` (stereo not given) was tested, and the “Percent Effect” value was -0.4507%. For `Cc1cncc(C(=O)N2CCC3(CCCN(c4nncs4)C3)C2)c1.O=C(O)C(F)(F)F` (stereo not given), the “Percent Effect” value was -14.05%. For `C1CCC(CNC2CCSCC2)(N2CCOCC2)CC1`, the “Percent Effect” value was -18.78%. With `O=C1[C@H]2CN(c3ncc(F)cn3)C[C@H]2CN1CC1CC1` the “Percent Effect” value was 15.28%. `CC(=O)N1CCO[C@@H]2CN(S(=O)(=O)c3ccc(C)cc3)CC[C@@H]2C1` was tested, and the “Percent Effect” value was 106.7%. For `COC(=O)N1C[C@H]2CC[C@@H]1CN(Cc1cscn1)C2`, the “Percent Effect” value was -5.87%. For `OCC(O)CSCc1cn(-c2ccc(Cl)cc2)nn1` (stereo not given), the “Percent Effect” value was -1.714%. `CC1(C(=O)NCc2cccnc2Oc2ccc(F)c(F)c2)CCCNC1` (stereo not given) was tested, and the “Percent Effect” value was -1.745%. In the case of `CCCc1c(C(=O)NC2CCCC2)nnn1-c1ccc(OC)cc1`, the “Percent Effect” value is reported as 0.3347%. `O=C(CCCOc1ccccc1Cl)N1CCCC(n2cncn2)C1` (stereo not given) was tested, and the “Percent Effect” value was 20.25%. In the case of `COCCN1CCCC1(C)c1nc(C)cc(N)n1` (stereo not given), the “Percent Effect” value is reported as 125.2%. In the case of `Cc1ncc(CN(C)C2CCCN(Cc3noc(C4CC4)n3)C2)s1` (stereo not given), the “Percent Effect” value is reported as 1.76%. In the case of `Cc1cc(C(=O)NCC2CCCO2)c(C)n1-c1cccnc1` (stereo not given), the “Percent Effect” value is reported as -0.4746%. For `CCn1cc2c(n1)CN(Cc1sccc1C)CC2COCC1CC1.O=C(O)C(F)(F)F` (stereo not given), the “Percent Effect” value was 6.988%. For `O=C(O)[C@@H]1CCN(C(=O)Cc2ccccn2)[C@@H]1c1ccc(F)cc1`, the “Percent Effect” value was 124%. For `COc1cc2c(cc1CNCc1ccnc(-n3cccn3)c1)OC(C)C2.Cl` (stereo not given), the “Percent Effect” value was -0.5391%. `O=C(NC1CC1)c1cccc(Oc2ccc3nncn3n2)c1` was tested, and the “Percent Effect” value was 135.1%. With `CCN(CC)CC[C@H]1CN(C(=O)C(C)(C)C)CC[C@H]1CC(=O)O` the “Percent Effect” value was -8.739%. In the case of `Cc1ccsc1C(=O)N1CC2CC1(C(=O)NCc1ccco1)C2`, the “Percent Effect” value is reported as -21.25%. For `CC(C)c1noc(CCC(=O)NC(C)c2nnc3n2CCC3)n1` (stereo not given), the “Percent Effect” value was -10.52%. With `CC(C)c1cc(NC(=O)c2ccc(C(=O)NC(C)(C)C)cc2)[nH]n1` the “Percent Effect” value was -2.024%. In the case of `COCCCN(Cc1cc(O)nc2ccccc12)C(=O)NC(C)C`, the “Percent Effect” value is reported as 116.8%. For `CCN(CC)CCNCc1cc(O)c2cc(C)ccc2n1`, the “Percent Effect” value was 11.73%. `Cc1ccc(S(=O)(=O)NC(=O)c2cccc(OCC(N)=O)c2)s1` was tested, and the “Percent Effect” value was -0.7122%. With `Cc1nc(N2CCOCC2)nc2c1COCC21CCN(CC2CC2)C1.O=C(O)C(F)(F)F` (stereo not given) the “Percent Effect” value was 1.071%. With `COc1ccc(F)c(F)c1CN1CCC2(CC1)[C@H](O)C[C@@H]2OCCN` the “Percent Effect” value was 1.725%. `CC(C)(C)c1ncc2c(n1)CN(C(=O)c1ccc(-c3nc[nH]n3)cc1)C2` was tested, and the “Percent Effect” value was -2.467%. `COc1ccc(C(=O)NS(C)(=O)=O)cc1-c1ccccc1` was tested, and the “Percent Effect” value was -13.07%. With `O=C(Cc1ccc2c(c1)CCO2)N1CCCC(n2cccn2)C1` (stereo not given) the “Percent Effect” value was -1.485%. In the case of `CC(C)c1noc(CCCC(=O)NCCOc2ccccc2)n1`, the “Percent Effect” value is reported as -1.504%. `Cn1c(NC(=O)CCS(=O)(=O)C2CCCC2)nc2cc(Cl)ccc21` was tested, and the “Percent Effect” value was 1.786%.
